Here are results for 13 molecules from PubChem BioAssay (NCATS).

The subject of assay [1] is NIH3T3. As to the kind of experiment: Cytotoxic Profiling of Annotated Libraries Using Quantitative High-Throughput Screening (AID 1296008). For max response: % is set by controls: 0 for no effect and ±100 for the full control effect. Note: nearly all actives have a fitted effect of over 60% in size. Note: potency is the fitted concentration of half-maximal effect. The settings on record: Five cell lines viability, CellTiter-Glo ATP luminescence, 48-72 h; max response: hits give low values. A digest of the protocol:
(§1)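 Compounds were pin-transferred onto cells and incubated 48 or 72 hr at 37 degree Celsius, 95% humidity. CellTiter-Glo was added, plates sat 10 min at room temperature, then ATP-coupled luminescence was imaged as the viability read-out.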
Background: Cellular ATP, detected with luciferase, serves as a proxy for viable cell number.

Assay [2] has as its system HACAT. Put plainly: qHTS assay to identify novel small-molecules to repurpose for Merkel cell carcinoma treatment (AID 1296009). Note: nearly all actives have a fitted effect of over 60% in size. The settings on record: MCC and control cell lines, CellTiter-Glo viability, 72 h; at 44.8 µM (top of the series) unless noted. Summed up: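 Luminescence from CellTiter-Glo, read 10 min after addition at room temperature, reported viability following a 72 hr, 37 degree celsius treatment with NPC or MIPE compounds in titration; values normalized to plate controls.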
Background: qHTS replaces the single test concentration by a dilution series.

Assay [3] relates to C33A. As to the kind of experiment: Primary qHTS to identify gynecologic anti-cancer compounds using libraries of approved drugs and bioactive compounds (AID 1345084). For activity change, negative = cytotoxicity: % is set by controls: 0 for no effect and ±100 for the full control effect. Note: nearly all actives have a fitted effect of over 55% in size. Note: potency is the fitted concentration of half-maximal effect. The settings on record: Gynecologic cancer cell panel viability, ATPlite luminescence, 48 h; series mostly up to 57.5 µM. A digest of the protocol:
(§2)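 ATP-based viability (ATPlite), 1,000 cells/well, 16 h pre-incubation, 48 h compound at 37 C, 5% CO2, 15 min RT before read.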

Assay [4] has as its system CAOV3. Described as above. The settings on record: Gynecologic cancer cell panel viability, ATPlite luminescence, 48 h; series mostly up to 57.5 µM. Summed up:
as §2

The subject of assay [5] is Es-2. The assay is described as above. The settings on record: Gynecologic cancer cell panel viability, ATPlite luminescence, 48 h; series mostly up to 57.5 µM. Summed up:
as §2

Assay [6] relates to Hek293T. Described as above. The settings on record: Gynecologic cancer cell panel viability, ATPlite luminescence, 48 h, control line for the selectivity index; series mostly up to 57.5 µM. Summed up:
as §2

Assay [7] deals with PA-1. Described as above. The settings on record: Gynecologic cancer cell panel viability, ATPlite luminescence, 48 h; series mostly up to 57.5 µM. Summed up: as §2
Assay [8] relates to SKOV3. Described as above. The settings on record: Gynecologic cancer cell panel viability, ATPlite luminescence, 48 h; series mostly up to 57.5 µM. A digest of the protocol:
as §2

The test system of assay [9] is Tov112D. Described as above. The settings on record: Gynecologic cancer cell panel viability, ATPlite luminescence, 48 h; series mostly up to 57.5 µM. A digest of the protocol: as §2
Assay [10] deals with HEK293. As to the kind of experiment: Cytotoxic Profiling of Annotated Libraries Using Quantitative High-Throughput Screening (AID 1296008). For max response: % is set by controls: 0 for no effect and ±100 for the full control effect. Note: nearly all actives have a fitted effect of over 60% in size. Note: potency is the fitted concentration of half-maximal effect. The settings on record: Five cell lines viability, CellTiter-Glo ATP luminescence, 48-72 h; max response: hits give low values. Summed up:
as §1

Assay [11] is described as follows: Primary redox qHTS assay for identification of artifact compounds. (AID 1845223).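 Note: 0% = DMSO and 100% = reference compound.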 Summed up: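 Redox-cycling detection via DTT (250 uM final) oxidation coupled to Amplex Red (25 uM)/HRP (250 mU/mL) in HBSS. 15 min preincubation plus 30 min after DTT, room temperature. Ex/Em 525/598 nm; 4-parameter Hill fit against DMSO and 10 uM DA3003.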
For assay [12], the target named is Cytochrome P450 2D6 (Homo sapiens) (UniProt P10635). Put plainly: Cytochrome P450 family 2 subfamily D member 6 (CYP2D6) small molecule antagonists: luciferase biochemical (cell-free) qHTS assay (AID 1645840; active = well fitted curve in the direction sought with a large enough effect in the repeat runs; an effect the other way counts as inactive or inconclusive; note: nearly all actives have a fitted effect of over 55% in size; note: potency is the fitted concentration of half-maximal effect). A digest of the protocol:
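P450-Glo CYP2D6 system: proluciferin substrate converted by enzyme to luciferin, read by luminescence proportional to activity. Enzyme-substrate mix with compound 10 min at room temperature, then NADPH regeneration 1 h before detection reagent.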

For assay [13], the target named is Cytochrome P450 2C9 (Homo sapiens) (UniProt P11712). As to the kind of experiment: Cytochrome P450 family 2 subfamily C member 9 (CYP2C9) small molecule antagonists: luciferase biochemical (cell-free) qHTS assay (AID 1645842; active = well fitted curve in the direction sought with a large enough effect in the repeat runs; an effect the other way counts as inactive or inconclusive; note: potency is the fitted concentration of half-maximal effect; nearly all actives have a fitted effect of over 55% in size). Summed up:
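P450-Glo CYP2C9 system: proluciferin substrate with enzyme in mix containing 0.4% BSA, 10 min at room temperature, then NADPH regeneration solution added and incubated 1 h at 37C. Detection reagent stopped reaction; luminescence read after 20 min as RLU.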

In assay [14] the test system is HeLa. Put plainly: Primary qHTS to identify gynecologic anti-cancer compounds using libraries of approved drugs and bioactive compounds (AID 1345084). For activity change, negative = cytotoxicity: % is set by controls: 0 for no effect and ±100 for the full control effect. Note: nearly all actives have a fitted effect of over 55% in size. Note: potency is the fitted concentration of half-maximal effect. The settings on record: Gynecologic cancer cell panel viability, ATPlite luminescence, 48 h; series mostly up to 57.5 µM. Summed up:
as §2

Results filed as inconclusive are left out. Values without a mark were called inactive. Calls of active or inactive are those of the source. Unless noted, calls come from the whole dose curve; as a rule, active = well fitted curve in the direction sought with a large enough effect; inconclusive = small, poorly fitted or top-dose-only effect, or another doubt; inactive = no such curve, though single readings can be large; an effect the other way counts as inactive or inconclusive.

Cytochrome P450 2D6 (Homo sapiens), sequence (P10635 whole entry, looked up): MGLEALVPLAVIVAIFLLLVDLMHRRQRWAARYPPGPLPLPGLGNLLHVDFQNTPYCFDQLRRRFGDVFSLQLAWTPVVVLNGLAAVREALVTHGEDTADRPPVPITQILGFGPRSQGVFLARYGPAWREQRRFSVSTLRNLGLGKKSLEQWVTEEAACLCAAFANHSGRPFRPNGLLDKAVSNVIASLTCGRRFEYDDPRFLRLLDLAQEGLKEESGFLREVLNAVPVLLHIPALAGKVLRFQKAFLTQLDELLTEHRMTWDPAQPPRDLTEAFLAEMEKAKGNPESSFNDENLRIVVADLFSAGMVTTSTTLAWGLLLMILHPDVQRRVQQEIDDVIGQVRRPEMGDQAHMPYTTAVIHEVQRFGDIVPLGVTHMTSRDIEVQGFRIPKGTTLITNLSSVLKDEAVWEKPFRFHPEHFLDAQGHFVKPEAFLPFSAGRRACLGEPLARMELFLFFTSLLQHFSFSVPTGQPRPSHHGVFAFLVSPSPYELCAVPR
Cytochrome P450 2C9 (Homo sapiens), sequence (P11712 whole entry, looked up): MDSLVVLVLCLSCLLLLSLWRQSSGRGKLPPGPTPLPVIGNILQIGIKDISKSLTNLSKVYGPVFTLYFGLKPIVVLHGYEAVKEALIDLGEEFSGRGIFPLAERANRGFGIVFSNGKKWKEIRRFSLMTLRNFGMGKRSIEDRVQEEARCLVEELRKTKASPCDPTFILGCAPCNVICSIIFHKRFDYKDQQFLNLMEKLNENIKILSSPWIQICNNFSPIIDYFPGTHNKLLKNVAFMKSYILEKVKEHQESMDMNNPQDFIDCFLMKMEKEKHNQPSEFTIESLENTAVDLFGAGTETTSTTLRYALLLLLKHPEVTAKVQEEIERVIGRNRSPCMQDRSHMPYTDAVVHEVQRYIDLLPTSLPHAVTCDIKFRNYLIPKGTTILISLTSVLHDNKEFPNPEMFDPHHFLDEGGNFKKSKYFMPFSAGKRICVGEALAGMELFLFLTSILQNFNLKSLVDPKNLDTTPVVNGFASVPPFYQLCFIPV

Take `CCC1(O)CCC2C3CCC4=CC(=O)CCC4C3CCC21CC` (stereo not drawn): in assay [1], the max response was 1.71%. Further, the molecule was called inactive in assay [2]. Moreover, the Potency result in assay [3], in [4], in assay [5], in assay [6], in [7] and in assay [8] was “inactive” throughout. In assay [9], the Potency result was “inactive”.
Regarding `CC(C)C(=O)O[C@H]1[C@@H]2[C@H](C)C(=O)O[C@@H]2C[C@@H](C)[C@@H]2C=CC(=O)[C@]21C`, the Potency in assay [10] was 9.04 µM (active); in [6] it was 7.94 µM (active). Besides, the Potency result in [4] is “inactive”.
As to `COc1ccc(C23CCC(=O)C=C2N(C)CC3)cc1OC` (stereo not drawn), the Potency result in [11], in assay [3], in assay [4], in assay [5], in [6] and in [7] was “inactive” throughout. In addition, in [9], the Potency entry was “inactive”. In addition, the max response in assay [10] was -6.12%; in assay [1] it was -27.9%. Besides, the Potency in [8] was 25.1 µM (active).
With `Cc1sc2c(c1C)C(c1ccc(Cl)cc1)=NC(CC(=O)OC(C)(C)C)c1nnc(C)n1-2` (stereo not drawn), the Potency entry in assay [11], in assay [3] and in assay [6] was “inactive” each time. Moreover, the values for the Potency in assay [10] and in [7] were 0.651 µM (active) and 2 µM (active), respectively.
For the molecule `C/C=C(/C)C(=O)O[C@H]1[C@@H]2[C@H](C)C(=O)O[C@@H]2C[C@@H](C)[C@@H]2C=CC(=O)[C@]21C`, in [11], the Potency entry is “inactive”. In addition, the max response in assay [10] was -117%.
`COc1cccc(NCC(F)Cn2c3ccc(Br)cc3c3cc(Br)ccc32)c1` (stereo not drawn): the Potency entry in assay [12] and in assay [11] was “inactive” each time. Moreover, the Potency in [13] was 7.56 µM (active); in assay [10], 13 µM (active); in assay [1] it was 20.6 µM (active); in assay [7], 20 µM (active); in assay [8] it was 14.1 µM (active); in assay [9] it was 10 µM (active).
For `CC(=O)OC[C@]12C[C@H](OC(C)=O)C(C)=C[C@H]1O[C@@H]1[C@H](O)[C@@H](O)[C@@]2(C)[C@]12CO2`, the Potency entry in assay [11] was “inactive”. Besides, the Potency in assay [1] is 1.01 µM (active); in assay [4], 1 µM (active); in [5] it was 1.26 µM (active); in assay [6], 0.398 µM (active); in assay [9], 2.24 µM (active).
Turning to `CN(CC[C@H](N)CC(=O)N[C@H]1C=C[C@@H](n2ccc(N)nc2=O)O[C@@H]1C(=O)O)C(=N)N`, the redox activity (% of DA3003) in [11] was -9.15% [at 11.5 µM]. Besides, the molecule was called inactive in assay [10]. In addition, the outcome in [2] is “inactive [at 9.27 µM]”. Besides, the activity change, negative = cytotoxicity in [3] is 6.23% [at 11.6 µM]; in [4], 8.99% [at 11.6 µM]; in [5] it was -2.42% [at 11.6 µM]; in assay [14] it was 9.86% [at 11.6 µM]; in [6], 1.23% [at 11.6 µM]; in assay [7], 5.22% [at 11.6 µM]. The activity change, negative = cytotoxicity in assay [9] was 1.2% [at 11.6 µM].
For `CCCCCn1cc(C(=O)C2C(C)(C)C2(C)C)c2ccccc21`, the Potency result in assay [12], in assay [11], in assay [3], in assay [4], in [5] and in [14] was “inactive” throughout. Further, the Potency result in assay [6], in [7] and in assay [9] was “inactive” each time. The Potency in assay [13] was 10.7 µM (active). The max response in assay [1] was -0.489%. Further, the outcome in [2] was inactive.
For the molecule `Cc1ccc(-n2nccn2)c(C(=O)N2CCN(c3nc4cc(Cl)ccc4o3)CCC2C)c1` (stereo not drawn), the Potency in assay [12] is 16.9 µM (active); in assay [13] it was 1.34 µM (active). In addition, the call in assay [1] and in assay [2] was inactive. Besides, the Potency result in assay [3], in [4], in assay [5], in assay [14], in assay [6] and in assay [9] was “inactive” in each case.
With `COC[C@]12CN(C)C3C4[C@H](OC)[C@H]1C3(C(OC)C[C@H]2O)[C@H]1C[C@@]2(O)[C@H](OC(=O)c3ccccc3)[C@@H]1[C@]4(O)[C@@H](O)[C@@H]2OC` (stereo partly drawn), the Potency entry in assay [11] and in assay [4] was “inactive” throughout.
Consider `C[C@]12CC[C@H](O[C@@H]3O[C@H](CO)[C@@H](O)[C@H](O)[C@H]3O)CC1CC[C@@H]1C2CC[C@]2(C)[C@@H](C3=CC(=O)OC3)CC[C@]12O` (stereo partly drawn), for which the Potency in assay [10] is 3.17 µM (active); in assay [3], 5.62 µM (active); in [5], 10 µM (active); in assay [14] it was 10 µM (active); in assay [6], 7.94 µM (active); in assay [7], 7.94 µM (active). The Potency is 8.91 µM (active) in assay [8] and 3.16 µM (active) in assay [9]. Further, the outcome in [1] was inactive.
Regarding `CC1=CC2/C=C(\C)CCC(O)C(O)/C=C/C(=O)C23C(=O)NC(CC(C)C)C3C1C` (stereo not drawn), the Potency result in assay [11] was “inactive”. In addition, the Potency was 2.82 µM (active) in assay [10]; 7.96 µM (active) in assay [1]; 10 µM (active) in [5]; 7.94 µM (active) in assay [6]; 12.6 µM (active) in [7]; 10 µM (active) in assay [9].
